Anthrax LF prot = inhibitors of Bacillus anthracis lethal factor protease; AID 588501; inhibition, % at 10 µM; multiplex microsphere protease cleavage assay, LF; P15917; 0.12% of 360,000 active; further: plate controls were buffer without enzyme for full effect and enzyme alone for no effect
Target sequence (P15917 whole entry, looked up): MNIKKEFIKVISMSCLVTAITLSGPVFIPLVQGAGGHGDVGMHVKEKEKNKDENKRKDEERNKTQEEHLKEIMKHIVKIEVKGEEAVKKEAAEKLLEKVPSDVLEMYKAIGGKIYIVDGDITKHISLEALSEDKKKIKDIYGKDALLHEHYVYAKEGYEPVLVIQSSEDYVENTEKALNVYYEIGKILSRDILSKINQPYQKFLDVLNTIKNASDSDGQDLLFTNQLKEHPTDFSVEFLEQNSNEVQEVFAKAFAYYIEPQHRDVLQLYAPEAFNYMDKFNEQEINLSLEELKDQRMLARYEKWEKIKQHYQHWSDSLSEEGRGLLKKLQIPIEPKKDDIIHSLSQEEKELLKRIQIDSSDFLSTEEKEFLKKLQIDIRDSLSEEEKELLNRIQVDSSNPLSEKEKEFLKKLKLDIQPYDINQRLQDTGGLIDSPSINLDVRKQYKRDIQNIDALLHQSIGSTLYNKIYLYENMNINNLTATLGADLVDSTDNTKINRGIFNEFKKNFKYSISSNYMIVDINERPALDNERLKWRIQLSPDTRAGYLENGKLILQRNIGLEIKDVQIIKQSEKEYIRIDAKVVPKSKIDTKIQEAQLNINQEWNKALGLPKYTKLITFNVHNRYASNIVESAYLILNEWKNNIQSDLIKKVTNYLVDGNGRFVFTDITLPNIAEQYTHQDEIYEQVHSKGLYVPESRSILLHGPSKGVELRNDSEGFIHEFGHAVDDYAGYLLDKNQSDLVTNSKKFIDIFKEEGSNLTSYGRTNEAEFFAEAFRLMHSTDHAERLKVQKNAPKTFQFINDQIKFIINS
BoNT-A LC inh2 = inhibitors of Botulinum neurotoxin A light chain protease; multiplex microsphere protease substrate cleavage, flow cytometry; inhibition, % at 10 µM; 0.17% of 360,000 active; AID 588499; further: plate controls were buffer without enzyme for full effect and enzyme alone for no effect
MazEF act = activators of E. coli MazEF toxin-antitoxin RNase; FAM/BHQ RNA-DNA oligo cleavage fluorescence, 5 h; activation, % at 20 µM; 0.32% of 350,000 active; AID 504720; in the data active means activation above about 50%
Autofluor counter = counter-screen for toxin protease inhibitors: compound fluorescence; compound autofluorescence counterscreen, microsphere flow cytometry; stronger effect = higher value; fluorescence intensity (test concentration not listed); 3.1% of 360,000 active; in the data active means fluorescence intensity above about 16000; inconclusive means no clear call, values can overlap the other calls
BoNT F protease = BoNT F light chain protease inhibition | Multiplex microsphere protease cleavage assay, flow cytometry | inhibition, % at 10 µM | 0.22% of 360,000 active; in the data active means inhibition above about 35%, passing the limit was not always enough; inconclusive means no clear call, values can overlap the other calls; further: plate controls were buffer without enzyme for full effect and enzyme alone for no effect
Starred values were filed as active, the others as inactive; ? = inconclusive; nt = no result shown; + = active, no number. Hits are enriched below; roughly 3.6% of the tested compounds scored in any of these assays. Unless noted, no stated cut-off is given here; in the data, active means inhibition above about 30%; inconclusive means no clear call, values can overlap the other calls; inactive means below that.

SMILES	Anthrax LF prot	BoNT-A LC inh2	MazEF act	Autofluor counter	BoNT F protease
O=c1c2c(nc3c(-c4ccccc4)c[nH]n13)CCC2	-1.3	0.8	-3.6	8867	-0.2
Cc1cccc(Nc2nc(N)c([N+](=O)[O-])c(NCc3ccco3)n2)c1	-10.3	-1.8	7.1	6992	-18.0
CSC(=NC#N)N1CCN(c2ccccc2)CC1	0.9	?	9.4	20884*	-4.3
CCOC(=O)C1CCCN(Cc2c(F)cccc2Cl)C1 (stereo not given)	-0.8	1.3	-4.9	20111*	1.1
Cc1ccc2nc(SCc3ccc([N+](=O)[O-])cc3)[nH]c2c1	-2.0	0.0	15.6	9935	-0.4
CCOc1ccc(C(=O)N/N=C/c2ccc(-c3ccc(S(=O)(=O)Nc4ncccn4)cc3)o2)cc1	-0.9	1.1	2.9	22776*	-1.0
CC(C)Oc1cccc(C(=O)O)c1	-5.6	?	-1.7	18055*	7.6
Cc1ncsc1C(=O)N1N=C2/C(=C/c3ccccc3)CCCC2C1c1ccccc1 (stereo not given)	-5.0	-0.2	4.7	7965	3.6
CCOc1ccccc1C(=O)N(CN1CCCC1=O)c1cccc(Cl)c1	-5.1	?	4.6	21571*	1.4
NC(=O)COc1cccc2cccnc12	-11.1	14.6	0.0	16622*	12.5
CCN1C(=O)[C@@H]2[C@@H](c3ccc(SC4CCCCC4)cc3)N3CCCC[C@@]3(C(=O)OC)[C@@H]2C1=O	6.8	-1.5	-173.8	16473*	27.2
Cc1ccccc1NC(=S)NCc1ccc2c(c1)cc(C)n2C	0.2	12.3	8.7	4862	-20.4
CC1CN(C(=O)c2cc3c(=O)n4ccccc4nc3s2)CC(C)O1 (stereo not given)	-0.7	-0.5	-1.3	16544*	0.5
CCC(=O)Nc1ccc(Oc2ccc3c(c2)C(=O)N(c2ccc(O)cc2)C3=O)cc1	0.0	?	3.4	21982*	1.0
COc1ccc(OCc2nnc(SCC(N)=O)n2N)cc1	6.3	0.3	21.7	2892	4.0
CC1=NN(C(N)=S)C(=O)C1N=Nc1c(Cl)cc([N+](=O)[O-])cc1Cl (stereo not given)	-11.7	-6.2	-1.0	3471	-17.3
Cc1cc(C)c(S(=O)(=O)Nc2cccnc2)c(C)c1	-0.1	2.2	6.0	22484*	1.9
CC(C)Cn1nc(NS(=O)(=O)c2cccc3nonc23)c2cc3ccccc3nc21	-2.5	0.9	-1.2	5338	12.3
Cc1ccc(OC(C)C(=O)Nc2cccc(S(=O)(=O)N3CCCCCC3)c2)cc1 (stereo not given)	-3.7	0.1	-1.6	3544	3.9
Cc1ccc(Nc2c([N+](=O)[O-])cc(C(=O)N3CC(=O)Nc4ccccc43)cc2[N+](=O)[O-])c(C)c1	-6.7	-0.7	10.3	2763	-6.9
CCOC(=O)c1cnn(-c2nc(-c3ccccc3F)cs2)c1C(F)(F)F	-11.7	?	-4.3	19894*	-0.1
CCN(C(=O)CSc1nnc(COc2ccccc2F)n1N)c1c(N)n(Cc2ccccc2)c(=O)[nH]c1=O	-0.4	-0.1	-1.1	3097	0.4
COc1cc(OC)c(C2C(C(=O)Nc3ccccc3)=C(C)Nc3ncnn32)cc1OC (stereo not given)	-0.4	0.2	-5.2	16373*	1.4
COCCCn1c(=O)/c(=C\c2ccccc2OC(F)F)s/c1=C(/C#N)C(=O)NC(C)C	0.4	0.0	303.4*	3384	3.8
CC1(C)CC(=O)C(C=NCCN2CCN(CCc3ccccc3)CC2)=C(O)C1	-0.3	-2.7	-6.2	20820*	-2.7
SMILES	Anthrax LF prot	BoNT-A LC inh2	MazEF act	Autofluor counter	BoNT F protease
CCOC(=O)Nc1sc2c(c1C(=O)OCC)CCC2	-16.9	-0.7	-4.7	9758	-2.6
COc1ccc(NC(=O)C(CC(=O)O)Cc2ccccc2)cc1 (stereo not given)	3.5	2.0	-1.8	22396*	3.3
CC(C)NC(=O)N(C)C[C@H]1OCCCC[C@H](C)Oc2ccc(NS(=O)(=O)c3ccccc3)cc2C(=O)N([C@H](C)CO)C[C@H]1C	-4.0	0.1	3.8	3812	0.9
Cc1ccc2c(c1)c1c3n2CCCN(Cc2ccccc2)C3CCC1 (stereo not given)	-3.3	?	-9.8	16950*	-11.4
O=C1CC(c2cccs2)c2cc3c(cc2N1)OCO3 (stereo not given)	-1.5	-3.0	1.9	23380*	-8.1
COC(=O)c1ccc(Cl)c(NC(=O)NC2CCCCC2)c1	-3.2	0.2	-3.0	2995	-4.4
COc1ccc(CCNC(=O)CSCc2ccc(C)cc2)cc1OC	0.3	0.1	-2.7	2741	-3.4
CN1CCS/C1=C/C=C1\SC(=S)N(CC(=O)O)C1=O	-2.1	0.4	-512.0	3062	-5.6
CC(=O)Nc1cccc(-c2ccnc3c2CC(C(=O)NCC2CCOCC2)O3)c1 (stereo not given)	2.9	-0.2	nt	3715	7.6
O=C(COC(=O)c1ccc(Cl)c(S(=O)(=O)N2CCCCCC2)c1)NCc1ccccc1	-10.5	-0.6	0.6	4191	-9.8
Cc1ccc(Cl)c2c(N=Nc3ccccc3)c(O)[nH]c12	-9.8	-2.8	+	3404	?
COc1cc(C2C(=O)N(C3CCCC3)CC(=O)N2Cc2ccco2)ccc1OC(C)C (stereo not given)	-1.5	4.9	-4.0	21363*	5.3
COc1ccccc1N1CCN(C(=O)CSc2nc(C)cc(=O)[nH]2)CC1	-0.5	-2.3	0.5	17183*	-4.7
CCOC(=O)c1cc(-c2ccccc2)nc2c(O)cccc12	-4.0	-0.4	-7.9	2858	-9.1
CCOc1ccc(Oc2ccc(C(F)(F)F)cc2NC(=O)C2=COCCO2)cc1	7.4	-0.7	1.2	8746	-1.5
CC(C)CCn1c(CN2CCN(Cc3ccccc3)CC2)nc2c1c(=O)[nH]c(=O)n2C	-0.9	-0.6	2.4	22665*	-1.4
Cc1sc2nc(CN3CCCC3)nc(N3CCN(S(=O)(=O)c4cccs4)CC3)c2c1C	0.1	?	-13.1	24350*	-3.7
Cc1ccc(-c2csc(=S)n2CC(=O)OCC(=O)NCc2ccco2)cc1	-1.4	1.2	-3.6	9278	2.2
C=CCN(c1ccccc1)S(=O)(=O)c1cccc(C(=O)NCC(c2ccc(OC)cc2)N2CCCCC2)c1 (stereo not given)	-8.1	?	-5.0	6047	2.8
CSc1ccc(C2C(C(=O)c3ccco3)=C(O)C(=O)N2c2nnc(SC)s2)cc1 (stereo not given)	-2.4	-4.5	186.8*	7823	-3.3
CCOc1cc(N2CCOCC2)c(OCC)cc1NC(=O)COc1ncnc2ccccc12	-5.6	-1.2	-5.1	19880*	-3.9
CCOc1c(OC)ccc2c3c(c(=O)oc12)CCCC3	-2.7	1.3	0.1	22747*	2.9
O=C(NCCN1CCOCC1)c1ccc2c(c1)N(Cc1ccccc1F)C(=O)CS2	-1.1	-0.1	-0.1	4012	-0.1
S=c1[nH]nc(C2CCCCC2)n1/N=C/c1cccs1	0.3	?	4.7	23451*	-4.3
COc1ccccc1N1CCN(CCS(=O)(=O)c2cc(Cl)ccc2Cl)CC1	-1.2	-0.3	6.5	3814	-0.8
SMILES	Anthrax LF prot	BoNT-A LC inh2	MazEF act	Autofluor counter	BoNT F protease
O=C(Cn1nnc(-c2cccs2)n1)N1CCc2ccccc2C1	-11.6	1.4	-2.4	21633*	1.5
CCOc1cccc(=O)c2c(C)n(Cc3ccco3)c(C)c12	-1.6	1.5	13.0	22022*	0.9
COc1ccc2nc(C)cc(SCC(=O)Nc3c(C)cc(C)cc3C)c2c1	-0.2	4.1	-53.6	18106*	2.2
CCCNC(=O)c1csc2c1CCCCC2	2.2	0.7	8.9	4595	9.3
Cc1cc(NC(=O)c2nn3cccnc3c2Cl)no1	-2.0	-3.9	6.7	21821*	-5.7
Cc1ccc(C)c(-c2cc(C(=O)N/N=C/c3cccnc3)c3ccccc3n2)c1	-0.5	-4.1	-8.9	4872	-4.9
Cc1ccccc1NC(=O)C1CCN(c2cnccn2)CC1	-2.7	-2.0	1.7	21599*	-4.8
N/C(=N\OC(=O)c1cc(Cl)ccc1Cl)c1ccccn1	-1.0	0.1	-3.9	2556	-2.0
O=C1OC(COCC#Cc2ccccc2)CN1c1ccccc1 (stereo not given)	2.2	0.0	1.0	3626	1.0

Source: PubChem
